Measured values published in the supplement of paper PMC5919970.
Where a name gives a salt, the structure may show the parent alone. The full ranking holds about 2,000 compounds; the median of “fractional viability relative to vehicle” is about 0.91, and the lowest 2% start at about 0.045. The full list was thinned out, with the lowest values kept by preference.

System: TYKNU
Test: fractional viability relative to vehicle; TYKNU is a high-grade serous ovarian cancer line; higher = less growth inhibition
Conditions: 72 h
Outline: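 TYKNU control cells or lentiCRISPRv2 knockout derivatives were plated at 500 cells per well in duplicate into drug-stamped 384-well plates holding a ~2100-compound library at 2 or 10 μM. Culture was in RPMI 1640 with 10% FBS at 37 °C in 5% CO2, with 72 h of drug treatment. Viability was measured by Cell Titer Glo luminescence, and the averaged duplicate treatment wells were normalised to duplicate control wells at the same plate position.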

[1] = 2uM, genotype: DNM1L knockout (sgDNM1L #1)
[2] = 2uM, genotype: sgCTRLA1 (non-targeting control)
[3] = 10uM, genotype: DNM1L knockout (sgDNM1L #1)
[4] = 10uM, genotype: sgCTRLA1 (non-targeting control)

Row | SMILES | fractional viability [1] | fractional viability [2] | fractional viability [3] | fractional viability [4]
1 | CCCCc1nc2cc(/C=C/C(=O)NO)ccc2n1CCN(CC)CC [Pracinostat (SB939)] | 0.146 | 0.22 | 0.0823 | 0.0879
2 | O=C1NC(=O)/C(=C/c2ccc3nccc(-c4ccncc4)c3c2)S1 | 0.556 | 0.7 | 0.21 | 0.219
3 | CCCCCCCCCCCCCCCCO [1-Hexadecanol] | 0.833 | 1.09 | 0.879 | 1.1
4 | CCCCCCCCCCCCCCCC[N+](C)(C)C [Cetrimonium Bromide (CTAB)] | 0.311 | 0.295 | 0.0593 | 0.0171
5 | CCCCCCCCCCCC[N+](C)(C)CCOc1ccccc1 [Domiphen Bromide] | 0.558 | 0.882 | 0.0673 | 0.0826
6 | COc1ccc(-n2c(SCCCN3C(=O)c4cccc5cccc(c45)C3=O)nnc2-c2ccncc2)cc1 | 0.722 | 0.945 | 0.895 | 0.738
7 | Nc1nccc(Oc2ccc(NC(=O)c3c[nH]cc(-c4ccc(F)cc4)c3=O)cc2F)c1Cl | 1.09 | 1.05 | 0.598 | 0.808
8 | CC1(C)CCC2=C(O1)c1ccccc1C(=O)C2=O [Beta-Lapachone] | 0.128 | 0.0912 | 0.0219 | 0.023
9 | CC1=CC(=O)c2ccccc2C1=O [Menadione] | 0.872 | 1.1 | 0.952 | 0.951
10 | N#C/C(=C(/N)Sc1ccc(N)cc1)c1ccccc1C(F)(F)F | 0.881 | 0.905 | 0.626 | 0.785
11 | OC[C@H]1O[C@@H](c2ccc(Cl)c(Cc3ccc(O[C@H]4CCOC4)cc3)c2)[C@H](O)[C@@H](O)[C@@H]1O | 0.8 | 1.06 | 0.788 | 0.819
12 | Oc1cc2c(cc1O)[C@@H]1c3ccc(O)c(O)c3OC[C@]1(O)C2 [Hematoxylin] | 0.878 | 1.11 | 0.861 | 0.977
13 | CCOC(=O)[C@H](CCc1ccccc1)N[C@H]1CS[C@H](c2cccs2)CN(CC(=O)O)C1=O [Temocapril HCl] | 0.889 | 1.23 | 0.83 | 1.04
14 | CC(C)c1cc(-c2n[nH]c(=O)n2-c2ccc3c(ccn3C)c2)c(O)cc1O [Ganetespib (STA-9090)] | 0.299 | 0.204 | 0.248 | 0.206
15 | Cc1[nH]c(/C=C2\C(=O)Nc3ccc(S(=O)(=O)N(C)c4cccc(Cl)c4)cc32)c(C)c1C(=O)N1CCN(C)CC1 | 1.02 | 0.999 | 0.152 | 0.189
16 | CN(C)S(=O)(=O)c1ccc2c(c1)/C(=C/c1cc3c([nH]1)CCCC3)C(=O)N2 | 0.562 | 0.815 | 0.234 | 0.264
17 | Cc1[nH]c(/C=C2\C(=O)Nc3ccc(S(=O)(=O)Cc4c(Cl)cccc4Cl)cc32)c(C)c1C(=O)N1CCC[C@@H]1CN1CCCC1 | 0.317 | 0.279 | 0.0474 | 0.0167
18 | CCOC(=O)c1ccc(NC(=O)O[C@H]2[C@H](OC(=O)Nc3ccc4c(c3)OCO4)[C@@H](OC(=O)Nc3ccc4c(c3)OCO4)[C@@H](OC)O[C@@H]2CO)cc1 | 0.821 | 1.04 | 0.616 | 0.615
19 | CCCCCCCCC/C(=C\C1=C(C)C(=O)C(OC)=C(OC)C1=O)C(=O)O | 0.847 | 0.878 | 0.855 | 0.701

Row | SMILES | fractional viability [1] | fractional viability [2] | fractional viability [3] | fractional viability [4]
20 | Cn1sc(=O)n(Cc2ccccc2)c1=O | 0.797 | 0.735 | 0.0256 | 0.00748
21 | Cc1ccc(-n2sc(=O)n(Cc3ccc(F)cc3)c2=O)cc1 | 0.995 | 1.11 | 0.469 | 0.618
22 | O=C(NC[C@H](O)CN1CCc2ccccc2C1)c1cc(NC2COC2)ncn1 | 0.764 | 0.899 | 0.604 | 0.662
23 | COc1ccc(-c2ccc3ncc4c(c3c2)n(-c2ccc(N3CCNCC3)c(C(F)(F)F)c2)c(=O)n4C)cn1 | 0.0297 | 0.0315 | 0.0158 | 0.0115
24 | Nc1ccc(-c2ccc3ncc4ccc(=O)n(-c5cccc(C(F)(F)F)c5)c4c3c2)cn1 [Torin 2] | 0.125 | 0.114 | 0.114 | 0.0945
25 | O=C(Nc1ccc(OC(F)(F)F)cc1)c1sccc1NCc1ccnc2ccccc12 | 0.926 | 0.906 | 0.215 | 0.181
26 | CN1CCN(c2c(F)cc3c(=O)c(C(=O)O)cn4c3c2OCN4C)CC1 [Marbofloxacin] | 1.13 | 1.21 | 0.971 | 1.01
27 | Cc1c(C(=O)NN2CCCCC2)nn(-c2ccc(Cl)cc2Cl)c1-c1ccc(Cl)cc1 [Rimonabant] | 1.11 | 1.01 | 0.575 | 0.753
28 | CNC(=O)c1ccc(Nc2ncc(C(F)(F)F)c(NCc3nccnc3N(C)S(C)(=O)=O)n2)cc1 | 0.702 | 0.772 | 0.213 | 0.179
29 | CC(C)(O)c1ccccc1CC[C@@H](SCC1(CC(=O)O)CC1)c1cccc(/C=C/c2ccc3ccc(Cl)cc3n2)c1 [Montelukast Sodium] | 0.809 | 1.13 | 0.762 | 1.05
30 | COC(=O)c1ccc2c(c1)NC(=O)/C2=C(\Nc1ccc(N(C)C(=O)CN2CCN(C)CC2)cc1)c1ccccc1 [Nintedanib (BIBF 1120)] | 0.903 | 0.889 | 0.152 | 0.147
31 | CN(C)Cc1cccc(N/C(=C2\C(=O)Nc3cc(C(N)=O)ccc32)c2ccccc2)c1 | 1.01 | 0.992 | 1.05 | 0.912
32 | CCS(=O)(=O)Nc1ccc2c(c1)/C(=C(/Nc1ccc(CN3CCCCC3)cc1)c1ccccc1)C(=O)N2 [Hesperadin] | 0.316 | 0.329 | 0.0548 | 0.0381
33 | CC#CCn1c(N2CCC[C@@H](N)C2)nc2c1c(=O)n(Cc1nc(C)c3ccccc3n1)c(=O)n2C [Linagliptin] | 1.22 | 1.14 | 0.918 | 0.986
34 | NC(=O)c1cn(Cc2c(F)cccc2F)nn1 [Rufinamide] | 0.992 | 1.08 | 1.07 | 1.04
35 | Cc1cc(C)nc(NS(=O)(=O)c2ccc(NC(=S)NC(=O)COc3ccc(Br)cc3Cl)cc2)n1 | 1.05 | 1.04 | 0.706 | 1.08
36 | CN1CCN(c2ccc(Nc3cc(-c4cccc(-n5ccc6cc(C7CC7)cc(F)c6c5=O)c4CO)cn(C)c3=O)nc2)CC1 | 0.836 | 0.97 | 0.114 | 0.182
37 | CCOC(=O)[C@@H](N)Cc1ccc(-c2cc(O[C@H](c3ccc(Cl)cc3-n3ccc(C)n3)C(F)(F)F)nc(N)n2)cc1 [Telotristat Etiprate (LX 1606 Hippurate)] | 0.777 | 1.1 | 0.0468 | 0.12
38 | COC(=O)[C@H](Cc1ccccc1)NC(=O)[C@@H](N)CC(=O)O [Aspartame] | 1.02 | 1.15 | 0.941 | 0.985

Row | SMILES | fractional viability [1] | fractional viability [2] | fractional viability [3] | fractional viability [4]
39 | CC(NC(=O)C(Cc1ccccc1)NC(=O)OCc1ccccc1)C(=O)CF (stereo not drawn) | 0.85 | 0.869 | 0.793 | 0.606
40 | CC(C)C[C@H](NC(=O)[C@H](CCc1ccccc1)NC(=O)CN1CCOCC1)C(=O)N[C@@H](Cc1ccccc1)C(=O)N[C@@H](CC(C)C)C(=O)[C@@]1(C)CO1 [Carfilzomib (PR-171)] | 0.0773 | 0.0587 | 0.0559 | 0.057
41 | COc1ccc(C[C@H](NC(=O)[C@H](C)NC(=O)CN2CCOCC2)C(=O)N[C@@H](Cc2ccccc2)C(=O)[C@@]2(C)CO2)cc1 | 0.0589 | 0.0514 | 0.0565 | 0.0416
42 | COC[C@H](NC(=O)c1cnc(C)s1)C(=O)N[C@@H](COC)C(=O)N[C@@H](Cc1ccccc1)C(=O)[C@@]1(C)CO1 [Oprozomib (ONX 0912)] | 0.0658 | 0.0656 | 0.055 | 0.0445
43 | CC(C)C[C@H](NC(=O)[C@H](Cc1ccccc1)NC(=O)c1cnccn1)B(O)O [Bortezomib (PS-341)] | 0.1 | 0.0838 | 0.101 | 0.0762
44 | C[C@@]1(C(=O)Nc2ccc(F)nc2)CCCN1c1nc(Nc2cc(C3CC3)n[nH]2)c2cccn2n1 | 0.561 | 0.689 | 0.282 | 0.252
45 | O=C(N/N=C/c1cc(O)c(O)cc1O)c1cc2ccccc2cc1O [Dyngo-4a] | 0.912 | 1.05 | 0.857 | 0.867
46 | Oc1ccc(Cc2nc3c(Cc4ccccc4)nc(-c4ccc(O)cc4)cn3c2O)cc1 [Coelenterazine] | 0.928 | 1.05 | 0.977 | 0.839
47 | O=C1N=C(O)NC1(c1ccccc1)c1ccccc1 [Phenytoin sodium] | 1.03 | 1.09 | 0.864 | 1.04
48 | CCc1cc(Nc2nccc(-c3c(-c4ccc(OC)c(C(=O)Nc5c(F)cccc5F)c4)nc4ccccn34)n2)c(OC)cc1N1CCC(N2CCN(S(C)(=O)=O)CC2)CC1 | 1.12 | 1.04 | 0.72 | 0.915
49 | CC(O)c1cc(C(=O)N[C@@H](C)Cn2ccc(-c3ccc(C#N)c(Cl)c3)n2)n[nH]1 (stereo partly drawn) | 0.762 | 0.897 | 0.94 | 0.769
50 | CN(C)Cc1c(C(=O)NCCOc2ccc(C(=O)NO)cc2)oc2ccccc12 | 0.184 | 0.244 | 0.0877 | 0.133
51 | COc1cccc(-n2c(=O)[nH]c3cc(Cl)n(-c4ccc(-c5cccc(OC)c5O)cc4)c3c2=O)c1 | 0.844 | 1.02 | 0.857 | 0.918
52 | COc1ccc2[nH]cc(/C=C3\C(=O)Nc4ccc(NC(=O)CCN5CCCCC5)cc43)c2c1 | 0.761 | 0.929 | 0.809 | 0.795
53 | CN1CCCN(C(=O)c2cccc(-c3ccc(/C=C4/C(=O)Nc5ccc(Cl)cc54)o3)c2)CC1 | 0.0585 | 0.0575 | 0.0139 | 0.00867
54 | CN1CCN(C(=O)c2cc3cc(Cl)ccc3[nH]2)CC1 | 1.13 | 1.23 | 0.961 | 1.16
55 | O=C(Nc1nc2cccc(-c3ccc(CN4CCS(=O)(=O)CC4)cc3)n2n1)C1CC1 [Filgotinib (GLPG0634)] | 0.73 | 0.849 | 0.493 | 0.573
56 | CC(=O)OCOC(=O)CN(CC(=O)OCOC(C)=O)c1ccccc1OCCOc1ccccc1N(CC(=O)OCOC(C)=O)CC(=O)OCOC(C)=O | 0.391 | 0.569 | 0.0416 | 0.0639
57 | CC(=O)Oc1ccccc1C(=O)O [Aspirin] | 0.863 | 1.09 | 1.01 | 1.05
